Assay results as given in ChEMBL document CHEMBL3988442, “University of Dundee, Small-Polar-MMV Screening Library” (2021).
For some assays here: Entries with a potency or affinity are not part of this list.

Tests used:
Parameters in all cases: scale not given: direction of the effect not stated beside the values
[1] = molecular target: Protein translocase subunit SecA (Escherichia coli (strain K12)) (UniProt P10408); test: Assay to Identify E. coli SecA ATPase Inhibitors; type: functional; details: 30 µM
[2] = molecular target: T1, Ubiquitin-activating enzyme e1, putative (Leishmania donovani (strain BPK282A1)) (UniProt E9BSI1); test: Leishmania donovani Ubiquitin Activating Enzyme (LdE1); type: functional; details: 30 µM
T1 sequence (whole entry): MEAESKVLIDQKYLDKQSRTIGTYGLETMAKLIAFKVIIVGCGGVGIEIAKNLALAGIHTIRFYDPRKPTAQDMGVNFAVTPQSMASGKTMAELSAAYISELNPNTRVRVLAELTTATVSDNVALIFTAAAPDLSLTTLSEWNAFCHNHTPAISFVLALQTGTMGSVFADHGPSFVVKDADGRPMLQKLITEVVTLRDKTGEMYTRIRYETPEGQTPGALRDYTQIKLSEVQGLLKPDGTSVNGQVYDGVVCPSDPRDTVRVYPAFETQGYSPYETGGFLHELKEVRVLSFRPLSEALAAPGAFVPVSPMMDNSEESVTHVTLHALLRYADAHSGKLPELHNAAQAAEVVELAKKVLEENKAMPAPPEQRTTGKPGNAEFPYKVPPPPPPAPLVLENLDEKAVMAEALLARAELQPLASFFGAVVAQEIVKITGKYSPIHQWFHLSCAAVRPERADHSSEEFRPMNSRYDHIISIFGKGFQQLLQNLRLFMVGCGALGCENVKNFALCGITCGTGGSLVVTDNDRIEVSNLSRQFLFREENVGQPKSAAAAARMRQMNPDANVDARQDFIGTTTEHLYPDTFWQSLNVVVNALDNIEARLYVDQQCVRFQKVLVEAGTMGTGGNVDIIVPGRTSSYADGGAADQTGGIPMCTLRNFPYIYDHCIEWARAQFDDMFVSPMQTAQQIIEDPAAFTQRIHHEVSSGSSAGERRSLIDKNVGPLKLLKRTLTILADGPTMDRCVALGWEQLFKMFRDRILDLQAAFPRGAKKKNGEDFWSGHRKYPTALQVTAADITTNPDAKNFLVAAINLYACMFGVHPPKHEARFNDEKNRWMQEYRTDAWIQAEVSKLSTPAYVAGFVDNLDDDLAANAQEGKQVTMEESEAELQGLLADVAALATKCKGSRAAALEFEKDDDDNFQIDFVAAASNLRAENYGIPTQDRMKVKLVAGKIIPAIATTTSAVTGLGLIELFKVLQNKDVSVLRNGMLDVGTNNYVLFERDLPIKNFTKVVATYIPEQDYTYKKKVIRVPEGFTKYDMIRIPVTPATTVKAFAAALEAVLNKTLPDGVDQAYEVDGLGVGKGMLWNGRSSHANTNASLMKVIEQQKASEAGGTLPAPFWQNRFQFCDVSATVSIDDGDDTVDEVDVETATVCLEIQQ

[3] = molecular target: AMP-activated protein kinase, AMPK (Homo sapiens) (UniProt P54646+O43741+P54619+Q9UGJ0+Q9Y478+Q13131+Q9UGI9); test: AMP-dependent Kinase enzyme assay. An in vitro enzyme assay that detects ADP turnover that is directly proportional to AMPK activity. This uses naive AMPK that is activated during the assay with MK-8722; type: functional; details: 30 µM
[4] = molecular target: Sialic acid-binding Ig-like lectin 9 (Homo sapiens) (UniProt Q9Y336); test: Hs-Siglec9 ALPHAscreen SOP 20170721; details: 10 µM
Trypanosoma cruzi = test: Trypanosoma cruzi phosphomannomutase and mannose-1-phosphate guanylyltransferase assay; type: functional; details: 10 µM
[5] = molecular target: T2, Arginase-2, mitochondrial (Homo sapiens) (UniProt P78540); test: in vitro enzyme assay to detect the production of urea directly proportional to the activity of Arginase II; type: functional; details: 33.3 µM; note: in the data most compounds retested in dose-response had high values
T2 sequence (whole entry): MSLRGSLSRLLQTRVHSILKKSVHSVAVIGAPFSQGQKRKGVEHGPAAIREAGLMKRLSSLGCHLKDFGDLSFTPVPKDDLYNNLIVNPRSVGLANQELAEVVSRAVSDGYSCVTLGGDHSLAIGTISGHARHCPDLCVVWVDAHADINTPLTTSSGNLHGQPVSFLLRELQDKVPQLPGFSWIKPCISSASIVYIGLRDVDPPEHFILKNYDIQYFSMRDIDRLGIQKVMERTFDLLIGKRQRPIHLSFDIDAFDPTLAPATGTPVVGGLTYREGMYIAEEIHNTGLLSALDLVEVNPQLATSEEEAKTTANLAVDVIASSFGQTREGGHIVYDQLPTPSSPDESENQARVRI

[6] = molecular target: T3, Proteasome subunit beta (Trypanosoma cruzi) (UniProt O96673); test: Trypanosoma cruzi proteasome chymotrypsin-like activity (TcProtChymo) assay.; note: in the data most compounds retested in dose-response had high values; type: functional; details: 9.37 µM
T3 sequence (whole entry): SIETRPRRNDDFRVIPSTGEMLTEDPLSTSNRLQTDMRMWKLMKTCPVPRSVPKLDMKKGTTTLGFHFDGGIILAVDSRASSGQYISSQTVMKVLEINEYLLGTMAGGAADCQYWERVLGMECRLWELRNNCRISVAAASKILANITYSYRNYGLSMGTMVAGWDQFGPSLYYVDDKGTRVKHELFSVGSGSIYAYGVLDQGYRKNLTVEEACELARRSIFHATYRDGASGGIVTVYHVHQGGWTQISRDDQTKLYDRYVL

Homo sapiens = species: Homo sapiens; test: To identify inhibition of the IFN signalling (Jak-Stat) pathway via expression of an eGFP reporter gene under the control of an IFN-stimulated response element (ISRE) containing MxA promoter.; type: functional; details: 30 µM
[7] = molecular target: T4, Tyrosyl-tRNA synthetase, putative (Trypanosoma cruzi (strain CL Brener)) (UniProt Q4DSP6); test: Trypanosoma cruzi tyrosyl tRNA synthetase (TcYRS) _High Tyrosine SOP; type: functional; details: 30 µM; note: in the data most compounds retested in dose-response had high values
T4 sequence (whole entry): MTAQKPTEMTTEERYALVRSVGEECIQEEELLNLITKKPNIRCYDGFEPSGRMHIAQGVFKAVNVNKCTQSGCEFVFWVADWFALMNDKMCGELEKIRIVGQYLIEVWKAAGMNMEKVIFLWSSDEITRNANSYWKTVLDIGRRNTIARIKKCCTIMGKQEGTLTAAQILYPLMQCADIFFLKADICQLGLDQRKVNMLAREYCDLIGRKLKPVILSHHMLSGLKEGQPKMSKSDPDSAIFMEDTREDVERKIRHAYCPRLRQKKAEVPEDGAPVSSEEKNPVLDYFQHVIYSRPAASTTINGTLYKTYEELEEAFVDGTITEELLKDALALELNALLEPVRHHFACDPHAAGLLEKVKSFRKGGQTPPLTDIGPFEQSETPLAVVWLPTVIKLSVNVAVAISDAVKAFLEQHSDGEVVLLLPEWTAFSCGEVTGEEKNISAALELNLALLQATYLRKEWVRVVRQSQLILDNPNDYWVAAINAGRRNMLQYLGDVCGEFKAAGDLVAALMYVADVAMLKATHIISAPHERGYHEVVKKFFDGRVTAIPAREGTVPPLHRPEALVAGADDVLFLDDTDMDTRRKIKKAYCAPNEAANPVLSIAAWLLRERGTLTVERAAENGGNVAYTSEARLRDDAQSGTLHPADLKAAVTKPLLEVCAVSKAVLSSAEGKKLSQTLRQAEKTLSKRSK

[8] = molecular target: T4, Tyrosyl-tRNA synthetase, putative (Trypanosoma cruzi (strain CL Brener)); test: Trypanosoma cruzi tyrosyl tRNA synthetase (TcYRS) SOP; type: functional; details: 30 µM
[9] = molecular target: Chromo domain-containing protein 1 (Saccharomyces cerevisiae (strain ATCC 204508 / S288c) (Baker's yeast)) (UniProt P32657); test: ScCHD-1 Enzyme Inhibition Assay; type: functional; details: 30 µM; note: in the data most compounds retested in dose-response had high values
Chromo domain-containing protein 1 (Saccharomyces cerevisiae (strain ATCC 204508 / S288c) (Baker's yeast)), sequence (P32657 whole entry, the tested form may be a part): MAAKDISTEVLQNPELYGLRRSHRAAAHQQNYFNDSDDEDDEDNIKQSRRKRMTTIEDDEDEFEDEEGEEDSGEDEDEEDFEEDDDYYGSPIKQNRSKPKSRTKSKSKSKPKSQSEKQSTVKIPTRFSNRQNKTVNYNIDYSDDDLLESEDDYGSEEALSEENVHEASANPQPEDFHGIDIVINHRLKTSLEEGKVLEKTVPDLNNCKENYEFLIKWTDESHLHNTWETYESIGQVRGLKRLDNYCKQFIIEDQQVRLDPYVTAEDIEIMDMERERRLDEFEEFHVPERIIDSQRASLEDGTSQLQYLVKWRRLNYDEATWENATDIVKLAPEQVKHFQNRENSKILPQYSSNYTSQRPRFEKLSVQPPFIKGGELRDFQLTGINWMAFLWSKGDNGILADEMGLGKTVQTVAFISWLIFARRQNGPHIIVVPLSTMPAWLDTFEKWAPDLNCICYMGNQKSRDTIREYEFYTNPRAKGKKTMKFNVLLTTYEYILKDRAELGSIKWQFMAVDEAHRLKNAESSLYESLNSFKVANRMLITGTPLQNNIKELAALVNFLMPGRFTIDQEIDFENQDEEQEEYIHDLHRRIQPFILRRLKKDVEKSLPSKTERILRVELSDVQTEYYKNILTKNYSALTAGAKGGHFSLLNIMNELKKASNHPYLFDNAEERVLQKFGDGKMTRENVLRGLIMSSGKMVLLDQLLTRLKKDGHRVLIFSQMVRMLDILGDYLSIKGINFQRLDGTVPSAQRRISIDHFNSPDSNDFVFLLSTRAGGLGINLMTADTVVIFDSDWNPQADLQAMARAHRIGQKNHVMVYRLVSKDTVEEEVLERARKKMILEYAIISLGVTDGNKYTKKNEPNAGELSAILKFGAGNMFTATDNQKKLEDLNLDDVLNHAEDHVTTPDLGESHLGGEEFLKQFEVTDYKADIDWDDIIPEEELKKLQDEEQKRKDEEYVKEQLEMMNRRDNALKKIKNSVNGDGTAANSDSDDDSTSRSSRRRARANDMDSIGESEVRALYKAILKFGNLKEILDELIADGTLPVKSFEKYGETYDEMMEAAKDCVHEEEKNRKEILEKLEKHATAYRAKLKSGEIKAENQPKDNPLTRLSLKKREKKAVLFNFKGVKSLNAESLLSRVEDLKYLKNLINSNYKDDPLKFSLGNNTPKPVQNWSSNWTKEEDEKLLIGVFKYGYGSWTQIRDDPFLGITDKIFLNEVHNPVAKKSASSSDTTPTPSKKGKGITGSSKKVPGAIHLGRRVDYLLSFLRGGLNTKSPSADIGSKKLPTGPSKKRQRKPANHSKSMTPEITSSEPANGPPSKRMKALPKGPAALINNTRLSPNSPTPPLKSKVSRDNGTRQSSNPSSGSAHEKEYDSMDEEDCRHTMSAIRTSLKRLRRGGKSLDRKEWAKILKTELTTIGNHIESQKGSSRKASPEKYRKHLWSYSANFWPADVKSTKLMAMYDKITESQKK

Sialic acid-binding Ig-like lectin 9 (Homo sapiens), sequence (Q9Y336 whole entry): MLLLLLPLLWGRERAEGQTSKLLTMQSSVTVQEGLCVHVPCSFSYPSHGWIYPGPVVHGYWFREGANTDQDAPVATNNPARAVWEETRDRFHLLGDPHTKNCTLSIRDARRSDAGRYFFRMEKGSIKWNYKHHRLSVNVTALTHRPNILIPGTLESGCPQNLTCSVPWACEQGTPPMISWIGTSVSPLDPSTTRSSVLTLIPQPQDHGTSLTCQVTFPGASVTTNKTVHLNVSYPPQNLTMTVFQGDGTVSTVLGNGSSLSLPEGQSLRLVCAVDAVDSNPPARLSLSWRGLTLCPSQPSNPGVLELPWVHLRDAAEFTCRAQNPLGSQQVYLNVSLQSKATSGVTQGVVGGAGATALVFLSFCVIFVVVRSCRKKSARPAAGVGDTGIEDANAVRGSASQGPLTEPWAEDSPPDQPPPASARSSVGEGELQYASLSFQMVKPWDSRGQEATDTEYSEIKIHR
Protein translocase subunit SecA (Escherichia coli (strain K12)), sequence (P10408 whole entry): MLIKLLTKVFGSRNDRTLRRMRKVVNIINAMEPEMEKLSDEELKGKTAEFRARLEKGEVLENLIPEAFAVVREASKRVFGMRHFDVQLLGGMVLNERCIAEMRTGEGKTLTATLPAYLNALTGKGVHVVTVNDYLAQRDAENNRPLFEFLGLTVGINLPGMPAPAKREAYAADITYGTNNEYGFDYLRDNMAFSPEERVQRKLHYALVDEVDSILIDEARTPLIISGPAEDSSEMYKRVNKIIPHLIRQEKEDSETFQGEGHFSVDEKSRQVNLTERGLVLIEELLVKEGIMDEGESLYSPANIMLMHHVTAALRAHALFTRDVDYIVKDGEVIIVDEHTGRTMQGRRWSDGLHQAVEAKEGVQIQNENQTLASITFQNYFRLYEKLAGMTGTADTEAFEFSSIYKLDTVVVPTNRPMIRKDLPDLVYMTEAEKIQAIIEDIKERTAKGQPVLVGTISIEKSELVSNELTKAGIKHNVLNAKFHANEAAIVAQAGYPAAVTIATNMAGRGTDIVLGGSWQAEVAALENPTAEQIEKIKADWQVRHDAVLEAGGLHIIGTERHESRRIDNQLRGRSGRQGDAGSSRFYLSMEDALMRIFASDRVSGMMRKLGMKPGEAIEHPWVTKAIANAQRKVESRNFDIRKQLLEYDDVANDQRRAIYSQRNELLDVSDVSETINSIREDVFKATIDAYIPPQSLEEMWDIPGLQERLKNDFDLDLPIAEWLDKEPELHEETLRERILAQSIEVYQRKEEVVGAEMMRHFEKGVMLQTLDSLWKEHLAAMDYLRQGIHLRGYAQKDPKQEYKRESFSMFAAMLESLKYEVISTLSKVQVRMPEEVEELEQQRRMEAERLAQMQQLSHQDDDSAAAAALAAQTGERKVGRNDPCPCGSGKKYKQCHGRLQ

| SMILES | Percent Effect [1] [%] | Percent Effect [2] [%] | Percent Effect [3] [%] | Percent Effect [4] [%] | Percent Effect (Trypanosoma cruzi) [%] | Percent Effect [5] [%] | Percent Effect [6] [%] | Percent Effect (Homo sapiens) [%] | Percent Effect [7] [%] | Percent Effect [8] [%] | Percent Effect [9] [%] |
| --- | --- | --- | --- | --- | --- | --- | --- | --- | --- | --- | --- |
| Cc1nc(CN2CCN(C(=O)c3sccc3C3CC3)CC2)cs1 | -2.84 | 0 | 8.03 | 9.39 | -0.49 | 3.16 | 3.48 | -10.3 | -2.86 | -2.35 | -13.7 |
| CC(C)N(C)Cc1cn2c(n1)CN(Cc1ccsc1)CC2 | 5.48 | 11 | 1.28 | 6.24 | -5.56 | -3.19 | 9.33 | 18.4 | 7.29 | 8.64 | 2.73 |
| CCCN(CC1COc2ccccc2O1)C(=O)CCn1cncn1 (stereo unspecified) | -3.98 | 13.2 | -1.36 | -1.88 | -1.5 | -0.383 | 8.52 | 0.478 | 7.35 | 17.1 | -2.23 |
| CCn1ccnc1CN1CCN(Cc2ccccn2)CC1C (stereo unspecified) | 1.15 | 5.41 | -1.29 | 3.52 | -3.91 | 5.42 | 9.04 | 12.7 | 8.91 | 13.4 | 14 |
| CN(C)CC1CN(C(=O)NCc2ccccc2)Cc2nccn2C1 (stereo unspecified) | -2.59 | 13.7 | -1.1 | 4.01 | -1.59 | -3.19 | 5.39 | 3.73 | 3.12 | 6.17 | 1.81 |
| CC(=O)NCc1ccc(C(=O)N2CCCC2c2cnn(C)c2)o1 (stereo unspecified) | -4.23 | -2.63 | -0.621 | 3.5 | -0.467 | 3.24 | 6.51 | -0.0723 | -0.493 | -1.24 | 2.06 |
| CCn1cnnc1CNC(=O)N1CCN(Cc2ccccc2)CC1 | -4.19 | 26 | -4.86 | -6.22 | 6.95 | -2.32 | 12.1 | 0.217 | 8.57 | 30.6 | -22.4 |
| COC[C@@]12CCO[C@@H]1CCN(Cc1ccccc1F)C2 | -2.12 | 11 | -5.09 | 8.1 | 5.75 | -2.79 | 10.5 | 3.87 | 4.17 | 8.64 | -4.87 |
| CC(C)c1nc(C2CCCN2C(=O)c2cnc[nH]2)no1 (stereo unspecified) | -7.47 | 8.11 | 3.18 | 5.28 | -6.96 | 0.554 | -5.75 | 23.2 | 0 | 1.22 | 4.79 |
| COc1cc(CNC(=O)Nc2cc(C(F)(F)F)c[nH]c2=O)ccn1 | -3.54 | 13.2 | 2.48 | 10.4 | 1.13 | -3.06 | 12.7 | 7.49 | 0.49 | 12.2 | -11.3 |
| Cc1noc(C(C)C)c1C(=O)NCC(c1cccc(F)c1)N(C)C (stereo unspecified) | 0.211 | -2.53 | 0.144 | -2.52 | -1.6 | 5.32 | -7.45 | 2.06 | 2.46 | -8.86 | 2.02 |
| O=C(c1cccnc1)N1CC[C@H](OCC2CC2)[C@@H]1Cc1cccnc1 | -0.924 | 13.3 | 5.44 | -0.245 | -4.44 | -43.2 | 2.73 | -15.6 | 1.04 | -10 | -6.48 |
| Cc1ccc(-c2cc(N)c(=O)n(CC(=O)NC3CCCCC3)n2)s1 | -4.68 | 6.76 | 14.2 | 4.48 | -4.74 | 4.41 | 8.42 | 15.6 | 1.07 | 6.49 | -8.72 |
| Fc1cccc(CN2CCC(c3n[nH]c4ncccc34)CC2)c1F | -3.7 | 9.46 | 25.8 | 6.41 | 7.71 | -1.16 | 18.2 | 18.6 | 3.23 | 14.3 | -10.6 |
| CN(Cc1nc(C2CC2)no1)C1CCCN(c2cccnn2)C1 (stereo unspecified) | -1.65 | -17.7 | 11.7 | 7.67 | 1.6 | 1.14 | -0.573 | -0.447 | 6.4 | 3.8 | 4.91 |
| CCOc1ccc(N(CC(=O)c2ccccc2)C2=NCCCCC2)cc1 | -1.17 | -10.5 | 6.97 | 2.61 | 3.21 | -2.37 | 8.72 | -7.49 | -1.06 | -10.4 | 4.46 |
